According to PubChem BioAssay (NCI):
“And” between values parts separate entries of the source, which are not always exact repeats. Equal values may be shown once. The panel holds about 79,000 compounds, 15% with a hit somewhere; the sample as a whole holds those more often. A structure can be active in one record and inactive in another. The source made the active and inactive calls. Cut-off read from the data, not from the text of the source: active = growth inhibition above about 70%; inactive = the rest.

Experiment: NCI Yeast Anticancer Drug Screen. Data for the mec2-1 strain (AID 157)
Conditions: S. cerevisiae mec2-1 strain, at 33.0 µM, stronger effect = higher value
Method in brief: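 Each compound was tested on mec2-1 yeast, a strain altered in DNA damage repair or cell cycle control. Growth inhibition is reported relative to vehicle.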

Row | SMILES | growth inhibition
1 | COc1ccc(/C=C2\CCc3ccccc3C2=O)cc1OC | 24% (inactive)
2 | O=Cc1ccccc1B(O)O | 99% (active)
3 | CC(=O)CC[N+](C)(C)C | -7% (inactive)
4 | O=C(O)[C@H]1[C@@H](C2CCCCC2)O[C@@H](C2CCCCC2)O[C@H]1C(F)(F)F | -4% (inactive)
5 | CN(NC(=O)/C(=C/C=C/c1ccccc1)NC(=O)c1ccccc1)C1=C(Cl)C(=O)[N+](c2ccccc2)=CC1 | 37% (inactive)
6 | CCCCOc1ccc(Nc2c3ccccc3nc3ccccc23)cc1 | 97% (active)
7 | N#C/C(=C1C=C/C(=N\O)C(Cl)=C\1)c1ccccc1 | 5% (inactive)
8 | COc1ccc(C(=O)OCCc2ccccc2)cc1 | -5% (inactive)
9 | Cc1c2ccncc2c(C)c2c1oc1ccccc12 | 80% (active)
10 | CCCC#CCOC(=O)c1cc([N+](=O)[O-])cc([N+](=O)[O-])c1 | 99% (active)
11 | Nc1nc(Nc2ccccc2)nc(Nc2ccccc2)n1 | -2% (inactive)
12 | COc1ccc(/C=C2\S/C(=N/Nc3nc(-c4ccccc4)cs3)NC2=O)cc1OC | 97% (active)
13 | CC(O)CN1C(=O)c2cccc3cc([N+](=O)[O-])cc(c23)C1=O (centres undefined) | 34% (inactive)
14 | Cn1c(COc2ccc(/C=N/NC(=O)CCC(=O)N/N=C/c3ccc(OCc4c[n+]5ccccc5n4C)cc3)cc2)c[n+]2ccccc12 | 10% (inactive)
15 | COC1=C(N=[N+]=[N-])C(=O)c2ncccc2C1=O | 93% (active)
16 | CCN(CC)c1ccc(N=Nc2cc(S(=O)(=O)O)ccc2O)c(O)c1 | -9% (inactive)
17 | O=C1C(C(O)(C(F)(F)F)C(F)(F)F)CCC1C(O)(C(F)(F)F)C(F)(F)F (centres undefined) | 20% (inactive)
18 | CN(C)CCNC(=O)c1cccc2nc3c(ccc4ccccc43)nc12 | 25% (inactive)
19 | O=S(=O)(CCC[C@H]1[C@@H](CCOCc2ccccc2)C2CCCN1O2)c1ccccc1 (some centres undefined) | 13% (inactive)
20 | CCC(C)/C(C)=N/NC(N)=O (centres undefined) | -3% (inactive)
21 | Nc1c([N+](=O)[O-])cc2c3c(cccc13)CC2 | 25% (inactive)
22 | CC1=Cc2ccc(C)cc2C(=O)C1=O | 100% (active)
23 | C=Cc1c(C)c(O)cc2c1-c1ccc(O)c(C)c1CC2 | 98% (active)
24 | NCC(O)CSCc1ccc(Cl)cc1 (centres undefined) | -2% (inactive)
25 | C[n+]1c(-c2ccc(NC(=O)c3ccc(C(=O)Nc4ccc(-c5cn6ccccc6[n+]5C)cc4)cc3)cc2)cn2ccccc21 | 82% (active)
26 | CNC(=O)OCc1c(COC(=O)NC)c(C)n(-c2ccc(Cl)c(Cl)c2)c1C | 98% (active)
27 | [O-]c1c2cc(-[n+]3c(-c4ccccc4)cc(-c4ccccc4)cc3-c3ccccc3)cc1COCCOCCOCCOCCOC2 | 4% (inactive)
28 | C[Si](C)(C)Cc1ccccc1C(=O)O | 29% (inactive)

Same assay, conditions: S. cerevisiae mec2-1 strain, at 50.0 µM (retest, dose inferred, filed as 5.0), stronger effect = higher value

Row | SMILES | growth inhibition
29 | COc1ccc(/C=C2\CCc3ccccc3C2=O)cc1OC | 66% (inactive)
30 | CC(C)c1ccc(O)c(=O)cc1 | 50% (inactive) and 57% (inactive) and 7% (inactive)
31 | O=Cc1ccccc1B(O)O | 96% (active)
32 | OCC(O)C(O)C(O)C(O)c1nc2ccccc2[nH]1 (centres undefined) | -30% (inactive)
33 | CC(=O)CC[N+](C)(C)C | 59% (inactive)
34 | O=C(O)[C@H]1[C@@H](C2CCCCC2)O[C@@H](C2CCCCC2)O[C@H]1C(F)(F)F | 16% (inactive)
35 | CN(NC(=O)/C(=C/C=C/c1ccccc1)NC(=O)c1ccccc1)C1=C(Cl)C(=O)[N+](c2ccccc2)=CC1 | 2% (inactive)
36 | CCCCOc1ccc(Nc2c3ccccc3nc3ccccc23)cc1 | 89% (active)
37 | N#C/C(=C1C=C/C(=N\O)C(Cl)=C\1)c1ccccc1 | 36% (inactive)
38 | COc1cccc2c1C(=O)c1c(O)c3c(c(O)c1C2=O)CC(O)(C(=O)CO)CC3OC1CC(N)C(O)C(C)O1 (centres undefined) | 8% (inactive) and 10% (inactive) and 58% (inactive)
39 | COc1ccc(C(=O)OCCc2ccccc2)cc1 | -14% (inactive)
40 | Cc1c2ccncc2c(C)c2c1oc1ccccc12 | 93% (active)
41 | CCCC#CCOC(=O)c1cc([N+](=O)[O-])cc([N+](=O)[O-])c1 | 100% (active)
42 | Nc1nc(Nc2ccccc2)nc(Nc2ccccc2)n1 | 21% (inactive)
43 | COc1ccc(/C=C2\S/C(=N/Nc3nc(-c4ccccc4)cs3)NC2=O)cc1OC | 87% (active)
44 | CCCCCCCCCCCC[N+](C)(C)Cc1ccccc1 (tested in a mixture with another compound) | 100% (active)
45 | CC(O)CN1C(=O)c2cccc3cc([N+](=O)[O-])cc(c23)C1=O (centres undefined) | 65% (inactive)
46 | Cc1cc(SC#N)ccc1O | 83% (active) and 90% (active) and 62% (inactive)

Row | SMILES | growth inhibition
47 | Cn1c(COc2ccc(/C=N/NC(=O)CCC(=O)N/N=C/c3ccc(OCc4c[n+]5ccccc5n4C)cc3)cc2)c[n+]2ccccc12 | 12% (inactive)
48 | COC1=C(N=[N+]=[N-])C(=O)c2ncccc2C1=O | 94% (active)
49 | CCN(CC)c1ccc(N=Nc2cc(S(=O)(=O)O)ccc2O)c(O)c1 | 81% (active)
50 | O=C1C(C(O)(C(F)(F)F)C(F)(F)F)CCC1C(O)(C(F)(F)F)C(F)(F)F (centres undefined) | 26% (inactive)
51 | COc1nc(N)c(N=CC(OC(C)=O)C(OC(C)=O)C(COC(C)=O)OC(C)=O)c(=O)n1C (centres undefined) | 3% (inactive) and 1% (inactive) and 5% (inactive)
52 | CN(C)CCNC(=O)c1cccc2nc3c(ccc4ccccc43)nc12 | 23% (inactive)
53 | O=S(=O)(CCC[C@H]1[C@@H](CCOCc2ccccc2)C2CCCN1O2)c1ccccc1 (some centres undefined) | -22% (inactive)
54 | CCC(C)/C(C)=N/NC(N)=O (centres undefined) | -2% (inactive)
55 | Nc1c([N+](=O)[O-])cc2c3c(cccc13)CC2 | 29% (inactive)
56 | CC1=Cc2ccc(C)cc2C(=O)C1=O | 99% (active)
57 | C=Cc1c(C)c(O)cc2c1-c1ccc(O)c(C)c1CC2 | 97% (active)
58 | NCC(O)CSCc1ccc(Cl)cc1 (centres undefined) | 5% (inactive)
59 | C[n+]1c(-c2ccc(NC(=O)c3ccc(C(=O)Nc4ccc(-c5cn6ccccc6[n+]5C)cc4)cc3)cc2)cn2ccccc21 | 98% (active)
60 | Nc1ccccc1SSc1ccccc1N | 99% (active) and 0% (inactive)
61 | CCCCCCCCCCCC[N+](C)(C)C | 99% (active) and 98% (active) and 100% (active)
62 | CNC(=O)OCc1c(COC(=O)NC)c(C)n(-c2ccc(Cl)c(Cl)c2)c1C | 98% (active)
63 | [O-]c1c2cc(-[n+]3c(-c4ccccc4)cc(-c4ccccc4)cc3-c3ccccc3)cc1COCCOCCOCCOCCOC2 | 31% (inactive)
64 | C[Si](C)(C)Cc1ccccc1C(=O)O | 86% (active)
